# Tested on: not listed separately
# Experiment: modulators of HCV replicon luciferase signal, primary screen, HCV replication inhibitor project, Huh7 cells, luciferase reporter (AID 1109);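 further: huh7 hepatoma cells harbouring a luciferase neomycin HCV replicon reporter; luciferase luminescence as measure of HCV replicon replication; test concentration not given here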
# Details: 48 h, higher = more signal
row,SMILES,z-score
1,COCCCNC(=O)[C@@]1(CCC(=O)OC(C)(C)C)N=C(c2ccc(OCCCO)cc2)O[C@H]1c1ccccc1N=[N+]=[N-],1.46
2,OCCCC1=CC(c2ccc(CN3CCCC3)cc2)N(Cc2cc3c(cc2Br)OCO3)CC1 (stereo not given),-3.23
3,CCOC(=O)C[C@H]1[C@H](OC(=O)Cc2ccc3c(c2)OCO3)[C@@H](NC(=O)C2CCCCC2)c2cc(OCCCO)ccc2N1C(=O)c1ccccc1,-0.509
4,COCC(=C=CC[C@H](O)c1ccccc1OCCO)C[C@H](O)c1ccccn1,-0.267
5,[N-]=[N+]=NCc1ccccc1[C@@H]1OC(c2ccc(OCCCO)cc2)=N[C@]1(CCS(=O)(=O)c1ccccc1)C(=O)O,1.1

# Target: Left-right determination factor 2 (Homo sapiens) (UniProt O00292)
# Experiment: LEFTY2 binders on small-molecule microarrays, primary screen, biochemical, small-molecule microarray, 635 nm fluorescence scan (AID 1110)
# Details: LEFTY2 binding, higher = more signal
# Sequence of Left-right determination factor 2 (Homo sapiens) (O00292 whole entry, looked up): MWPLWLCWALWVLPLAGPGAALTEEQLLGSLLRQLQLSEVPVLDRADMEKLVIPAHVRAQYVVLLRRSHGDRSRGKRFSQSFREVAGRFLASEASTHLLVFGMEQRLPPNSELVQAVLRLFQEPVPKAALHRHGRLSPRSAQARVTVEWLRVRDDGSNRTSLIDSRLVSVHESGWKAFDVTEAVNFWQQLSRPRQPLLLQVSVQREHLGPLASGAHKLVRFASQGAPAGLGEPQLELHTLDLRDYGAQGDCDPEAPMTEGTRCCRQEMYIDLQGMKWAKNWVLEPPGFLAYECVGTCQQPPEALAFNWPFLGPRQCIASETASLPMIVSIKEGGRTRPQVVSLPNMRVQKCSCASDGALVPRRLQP
row,SMILES,composite z-score
1,[N-]=[N+]=Nc1ccccc1C[C@@]1(C(=O)N2CCOCC2)N=C(c2ccc(OCCCO)cc2)O[C@@H]1c1ccccc1,-0.0238
2,[N-]=[N+]=Nc1ccccc1C[C@]1(C(=O)O)COC(c2ccc(OCCCO)cc2)=N1,-0.856
3,COCCOC(=O)N1C(=O)[C@@]2(c3cc(C#CC4=CCCCC4)ccc31)[C@H](c1ccccc1OCCO)N1[C@H](c3ccccc3)[C@H](c3ccccc3)OC(=O)[C@H]1[C@@H]2C(=O)N1CCN(c2ncccn2)CC1,0.718
4,O=C1O[C@@H](c2ccccc2)[C@@H](c2ccccc2)N2[C@@H](c3ccc(OCCO)cc3)[C@]3(C(=O)Nc4ccc(C#CC5=CCCCC5)cc43)[C@@H](C(=O)NC[C@H](O)c3ccccc3)[C@H]12,0.665
5,[N-]=[N+]=Nc1ccccc1C[C@]1(C(=O)NCCN2CCOCC2)COC(c2ccc(OCCCO)cc2)=N1,0.795
6,O=C1OCCC=C[C@H]2OC34C=CCN(Cn5nnc6ccccc65)C(=O)[C@H]3N(CCCO)C(=O)[C@@H]4C12 (stereo not given in full),-1.02
7,CC(C)[Si](C#C[Si](C(C)C)(C(C)C)C(C)C)(O[C@H](c1ccccc1)c1cn(Cc2ccccc2)nn1)C(C)C,0.637
8,CC(C)N1C(=O)C[C@@](C(=O)O)(c2ccc([N+](=O)[O-])cc2)[C@H]1c1ccc(CO)cc1,-1.14
9,C=CCC(OC(C)=O)[C@@H]1[C@@H](N(Cc2ccc(-c3ccccc3)cc2)C(=O)c2ccc(-c3ccccc3)cc2)c2cc(OCCCO)ccc2N1C(=O)c1ccc2ccccc2c1 (stereo not given in full),-0.0379
10,COc1ccc([Si](C)(C)[C@@H]2[C@@H](CCO)O[C@]3(C(=O)N(Cc4ccccc4)c4ccc(N5CCOC5=O)cc43)[C@H]2C)cc1,0.217
11,[N-]=[N+]=Nc1ccccc1C[C@]1(C(=O)NCC(O)CO)COC(c2ccc(OCCCO)cc2)=N1 (stereo not given in full),-0.314
12,CN(C)CCCCCCNC(=O)[C@@H]1C[C@@H]2C(=O)N3CCC[C@H]3C(=O)N2[C@@H]1c1cccc(OCCO)c1,0.944
13,CCOC(=O)C[C@H]1[C@H](OC(=O)c2cc3ccccc3oc2=O)[C@@H](NC(=O)c2ccccc2)c2cc(OCCCO)ccc2N1C(=O)c1ccccc1,0.535
14,O=C1C2C=CC(C(O)c3cccc(O)c3)N(Nc3ccc([N+](=O)[O-])cc3)C2C(=O)N1c1ccccc1 (stereo not given),0.183
15,C=CC[C@@]1(C(=O)NCCCOC)N=C(c2ccc(OCCCO)cc2)O[C@@H]1c1ccccc1,-0.526
16,CCCCC(=C=CC[C@H](O)c1ccc(OCCO)cc1)CCO,-0.917
17,C=C(C(=O)CC[C@H](OC(=O)c1ccccc1-c1ccccc1C(=O)O)c1cccc(OCCO)c1)C(C)C,-0.103
18,COC(=O)[C@]1(CCS(=O)(=O)c2ccccc2)N=C(c2ccc(OCCCO)cc2)O[C@@H]1c1ccccc1N=[N+]=[N-],0.744
19,C=C(/C(=C/C[C@H](OC(=O)c1ccncc1)c1ccc(CO)o1)c1cnc2ccccc2c1)C(C)C,0.957
20,CC[C@@H]1C=C(C(=O)O)[C@H](c2ccc(C#N)cc2)N1S(=O)(=O)c1ccc(C)cc1,0.635
21,CCCCCCCCCCC(O)C1C=CC2C(=O)N(c3ccccc3)C(=O)C2N1Nc1ccc(C#N)cc1 (stereo not given),-0.157
22,CC[C@@H]1C=C(C(=O)O)[C@H](c2ccccc2)N1S(=O)(=O)c1ccc(C)cc1,0.0801
23,O=C1O[C@H](c2ccccc2)[C@H](c2ccccc2)N2[C@H]1[C@@H](C(=O)O)[C@]1(C(=O)Nc3ccc(C#CCCO)cc31)[C@H]2c1ccccc1OCCO,-0.587
24,O=C1C2C=CC(C(O)c3ccco3)N(Nc3ccccc3F)C2C(=O)N1c1ccccc1 (stereo not given),-0.46
25,COc1ccc([Si](C)(C)[C@@H]2[C@@H](CCO)O[C@]3(C(=O)N(Cc4cccc(NC(=O)[C@H](C)O)c4)c4ccccc43)[C@H]2C)cc1,0.0544

# — PubChem BioAssay
